In PubChem BioAssay (NCATS):
Inconclusive results are not listed. Calls of active or inactive are those of the source. The call rests on the fitted dose curve; in most records, active means well fitted inhibition curve with a large enough effect; inconclusive means small, poorly fitted or top-dose-only effect; inactive means flat fitted curve, though single readings scatter.

Legend:
Experiment in all cases: qHTS profiling for inhibitors of Plasmodium falciparum proliferation (AID 504749); further: nearly all actives have a fitted effect of over 60% in size
Conditions in all cases: P. falciparum in erythrocytes, SYBR Green DNA, 72 h; series mostly up to 28.7 µM
[1] = test system: CP297
In short: (§1)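 Fluorescence of SYBR Green-bound parasite DNA, read at 485/535 nm, served as the growth measure. Infected erythrocytes were cultured with compound 72 h; artemisinin (0.29 uM) and DMSO wells defined the normalization range.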

[2] = test system: CP305
In short: as §1

[3] = test system: CP315
In short: as §1

[4] = test system: CP325
In short: as §1

[5] = test system: CP329
In short: as §1

[6] = test system: CP335
In short: as §1

[7] = test system: DFO2036
In short: as §1

[8] = test system: DIV14
In short: as §1

[9] = test system: DIV17
In short: as §1

[10] = test system: DIV30
In short: as §1

[11] = test system: Dd2
In short: as §1

[12] = test system: ECU
In short: as §1

[13] = test system: FAB9
In short: as §1

[14] = test system: GB4
In short: as §1

[15] = test system: HB3
In short: as §1

[16] = test system: ICS
In short: as §1

[17] = test system: JCK
In short: as §1

[18] = test system: N140
In short: as §1

[19] = test system: P93_24
In short: as §1

[20] = test system: P94_40
In short: as §1

Measured: Potency

NC(=S)NS(=O)(=O)c1ccc(N)cc1
inactive: all assays above

CN1CCC(OC(=O)C(Oc2ccc(Cl)cc2)Oc2ccc(Cl)cc2)CC1
inactive: all assays above

COC(=O)C(CN)c1c[nH]c2ccc(OC)cc12 (stereo not given)
inactive: all assays above

OB(O)O
inactive: all assays above

CCOC(=S)SSC(=S)OCC
inactive: all assays above

NC(=O)[C@@H]1CCCN1C(=O)[C@H](Cc1cnc[nH]1)NC(=O)[C@@H]1CCC(=O)N1
inactive: all assays above

CC(=O)NCCCS(=O)(=O)O
inactive: all assays above

CCN(CC)CCOC(=O)c1cccnc1
inactive: all assays above

O=C(/C=C/c1cccc(F)c1)NC1CC1
inactive: all assays above

CC1(O)CCC(C(C)(C)O)CC1 (stereo not given)
inactive: all assays above

S=C=Nc1ccc(N=C=S)cc1
inactive: all assays above

CC(C)c1nc(N(C)S(C)(=O)=O)nc(-c2ccc(F)cc2)c1/C=C/C(O)CC(O)CC(=O)O (stereo not given)
inactive: all assays above

Cc1ncc(COP(=O)(O)O)c(CN)c1O
inactive: all assays above

O=C(O)COc1ccc(CCNS(=O)(=O)c2ccccc2)s1
inactive: all assays above

O=C1NCCN1c1ncc([N+](=O)[O-])s1
inactive: all assays above

CCCCCCCCCCCCCC(=O)OCC(COP(=O)([O-])OCC[N+](C)(C)C)OC(=O)CCCCCCCCCCCCC (stereo not given)
inactive: all assays above

CN1C(=O)OC(C)(C)C1=O
inactive: all assays above

CCCC(=O)O
inactive: all assays above

C=Cc1ccc(S(=O)(=O)O)cc1
inactive: all assays above

C[C@H](CCC(=O)O)[C@H]1CC[C@H]2[C@@H]3CC[C@@H]4C[C@H](O)CC[C@]4(C)[C@H]3C[C@H](O)[C@]12C
inactive: all assays above

NCC[C@H](O)C(=O)N[C@@H]1C[C@H](N)[C@@H](O[C@H]2O[C@H](CN)CC[C@H]2N)[C@H](O)[C@H]1O[C@H]1O[C@H](CO)[C@@H](O)[C@H](N)[C@H]1O
inactive: all assays above

CC1=C(/C=C/C(C)=C/C=C/C(C)=C/C(=O)Oc2c(C)c(C)c3c(c2C)CC[C@@](C)(CCC[C@H](C)CCC[C@H](C)CCCC(C)C)O3)C(C)(C)CCC1
inactive: all assays above

CC(C)(CO)[C@@H](O)C(=O)NCCC(=O)NCCSSCCNC(=O)CCNC(=O)[C@H](O)C(C)(C)CO
inactive: all assays above

CCN(CC)C(=S)S
inactive: all assays above

CO
inactive: all assays above

CCCCCCCCCCCCCCCCCC[N+](C)(C)CCC[Si](OC)(OC)OC
inactive: all assays above

CC1CC(O)CC(C)(C)C1 (stereo not given)
inactive: all assays above

CCCCCCCCCC(=O)NO
inactive: all assays above

CCC(C(=O)NC(N)=O)c1ccccc1 (stereo not given)
inactive: all assays above

Oc1cc(O)cc(O)c1
inactive: all assays above

Cc1nc(NS(=O)(=O)c2ccc(N)cc2)nc(C)c1Br
inactive: all assays above

O[C@@H]([C@H](O)[C@H](O)CBr)[C@H](O)CBr
inactive: all assays above

CNC(=O)C[C@@H](N)C(=O)N[C@@H](C(=O)N[C@@H]1C(=O)N2[C@@H]1SC(C)(C)[C@@H]2C(=O)O)c1ccc(O)cc1
inactive: all assays above

[O-][N+](=Nc1ccccc1)c1ccccc1
inactive: all assays above

CC(C)CCC[C@@H](C)[C@H]1CC[C@H]2[C@@H]3CC[C@@H]4C[C@H](O)CC[C@]4(C)[C@H]3CC[C@]12C
inactive: all assays above

CCOc1ccc(S(=O)(=O)O)c2cccnc12
inactive: all assays above

CCCCCCCCCCCCOCCCN
inactive: all assays above

CC(C)(COP(=O)(O)OP(=O)(O)OC[C@H]1O[C@@H](n2cnc3c(N)ncnc32)[C@H](O)[C@@H]1OP(=O)(O)O)C(O)C(=O)NCCC(=O)NCCS (stereo not given in full)
inactive: all assays above

COc1ccc(/C=C/C(=O)O)cc1
inactive: all assays above

CCCCC[C@H](O)/C=C/[C@@H]1[C@H]2C/C(=C/CCCC(=O)O)O[C@H]2C[C@H]1O
inactive: all assays above
